This is a sample that favours compounds with a hit; in the whole collection about 7.4% have one here.
SMN2 splice enh: qHTS Assay for Enhancers of SMN2 Splice Variant Expression; HEK293 SMN2-luciferase splicing reporter, luminescence, 30-36 h; Potency, µM (highest dose often 46.1 µM), inactives show at the top dose activity change, positive = activation, most hits filed as activators; 210,000 tested, 2.8% active; note: % of control where 0% means no effect; nearly all actives have a fitted effect of over 55% in size
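qHTS luciferase splicing reporter: luminescence rises when SMN2 exon 7 is included in transfected HEK293 cells. Compound exposure lasted 30-36 h at 37C, with 4.5 mM final sodium butyrate as control, followed by a ONE-Glo read.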
Rab9 promoter act: qHTS Assay for Rab9 Promoter Activators; Huh7 Rab9 promoter-luciferase reporter, luminescence, 24 h; Potency, µM (highest dose often 9.22 µM), without a hit: at the top dose activation, negative = inhibition, usual class: activators; 320,000 tested, 2.8% active; AID 485297, 2010; note: % of control where 0% means no effect; nearly all actives have a fitted effect of over 60% in size
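Promoter activation is measured as luciferase luminescence in Huh7 cells stably transfected with a Rab9 promoter–luciferase construct, following 24 h compound exposure at 37 °C and 10 min reagent incubation at ambient temperature.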
FLuc modulator: qHTS profiling assay for firefly luciferase inhibitor/activator using purifed enzyme and Km concentrations of substrates (counterscreen for miR-21 project); Luciferin 4-monooxygenase (Photinus pyralis), P08659; purified FLuc, Km substrates, luminescence inhibition; Potency, µM (top dose mostly 57.5 µM), for inactives: at the top dose activity change, negative = inhibition, usual class: inhibitors; 360,000 tested, 6.9% active; AID 588342, 2011;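 note: plate controls were vehicle for no effect and reference inhibitor for full effect; nearly all actives have a fitted effect of over 55% in size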
Target sequence (P08659 whole entry, looked up): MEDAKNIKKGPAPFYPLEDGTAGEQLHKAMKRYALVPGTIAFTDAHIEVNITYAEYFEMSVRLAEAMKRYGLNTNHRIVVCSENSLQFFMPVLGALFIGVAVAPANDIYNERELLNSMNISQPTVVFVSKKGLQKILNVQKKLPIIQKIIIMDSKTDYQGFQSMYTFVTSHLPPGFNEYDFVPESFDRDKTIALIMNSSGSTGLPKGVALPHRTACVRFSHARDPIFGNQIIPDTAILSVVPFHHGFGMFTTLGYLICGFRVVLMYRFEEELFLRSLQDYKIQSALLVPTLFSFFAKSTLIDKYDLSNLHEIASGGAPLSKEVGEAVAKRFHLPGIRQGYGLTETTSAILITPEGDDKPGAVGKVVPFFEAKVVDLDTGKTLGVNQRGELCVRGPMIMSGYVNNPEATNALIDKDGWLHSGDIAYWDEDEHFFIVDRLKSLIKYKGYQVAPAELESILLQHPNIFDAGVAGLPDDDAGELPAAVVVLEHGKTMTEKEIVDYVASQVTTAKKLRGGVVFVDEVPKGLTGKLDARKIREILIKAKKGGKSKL
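Biochemical qHTS of compounds, final roughly 60 µM downward over six points, against 10 nM purified firefly luciferase using Km concentrations of substrates (10 uM D-luciferin, 10 uM ATP) in Tris acetate pH 7.5 buffer; luminescence output.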
ELG1 genotoxic: qHTS screen for small molecules that induce genotoxicity in human embryonic kidney (HEK293T) cells expressing luciferase-tagged ELG1. HEK293T ELG1-luciferase reporter, luminescence, 16 h. Potency, µM (top dose mostly 46 µM), without a hit: at the highest dose activity change, positive = activation, most hits filed as activators. 330,000 tested, 1.3% active. AID 504466, 2011; note: % of control where 0% means no effect; nearly all actives have a fitted effect of over 60% in size
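DMSO vehicle served as control against compound-treated ELG1-luciferase HEK293T cells; exposure lasted 16 hr at 37 °C and 5% CO2, followed by ONE-Glo luminescence detection after 30 min.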
NPC1 prom act: qHTS Assay for NPC1 Promoter Activators | Huh7 NPC1 promoter luciferase reporter, 24 h | Potency, µM (doses to about 9.22 µM), for the others: top-dose activation, usual class: activators | 320,000 tested, 2.4% active | AID 485313, 2010; note: % of control where 0% means no effect; nearly all actives have a fitted effect of over 60% in size
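In 1536-well qHTS, Huh7 cells harboring an NPC1 promoter–luciferase construct received compound for 24 h; activation was quantified by luminescence following luciferase reagent addition.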
The depositor's hits bear a star; ? = inconclusive; . = not tested or not shown; [ ] = another dose, or the depositor's remark. Calls come from the whole dose curve; as a rule, active = well fitted curve in the direction sought with a large enough effect; inconclusive = small, poorly fitted or top-dose-only effect, or another doubt; inactive = no such curve, though single readings can be large; an effect the other way counts as inactive or inconclusive. Potency is the fitted concentration of half-maximal effect.

SMILES	SMN2 splice enh	Rab9 promoter act	FLuc modulator	ELG1 genotoxic	NPC1 prom act
CN(C)/N=C/C=C1\CCC/C(=C\c2ccc(F)c(F)c2)C1=O	-99.9%	16.8%	21.3µM*	11.4%	7.1%
CCOc1ccc2nc(N3CCC(C(=O)N4CCN(C(=O)c5ccco5)CC4)CC3)sc2c1	-46.3%	19.6%	13.5µM*	0.9%	7.3%
Cc1ccc(C(=O)OCC(=O)N2CCC(C)CC2)cc1S(=O)(=O)N1CCCCC1	.	3.3%	16.9µM*	2.7%	0.1%
Cc1ccc(C)c(-c2csc(-c3cccnc3)n2)c1	.	-0.3%	?	-2.8%	8.1%
O=c1[nH]c2cc(Cl)ccc2c(O)c1-c1ccc(Oc2ccccc2)cc1	-8.8%	-6.5%[46.1 µM]	.	.	-5.3%[46.1 µM]
Cc1nc2ccccn2c1C(=O)/C=C/c1cccc([N+](=O)[O-])c1	-69.1%	-43.1%	-4.8%	-27.1%	-28.1%
COc1ccc(CCNC(=O)CCCn2c(=O)c3cccn3c3ccccc32)cc1OC	.	.	-1.3%	.	.
Cc1ccc(NC(=O)c2ccoc2C)cc1C	15.8µM*	2.82µM*	?	?	?
COc1ccc(N(Cc2cc3cc(C)ccc3[nH]c2=O)C(C)=O)cc1	.	-1.8%	0.7%	-5.4%	-2.5%
COc1ccccc1C(=O)NCC(c1cccnc1)N1CCc2ccccc2C1 (stereo unspecified)	.	.	2.69µM*	.	.
COc1ccc(-c2csc(/C(C#N)=C\c3ccc(OC)c([N+](=O)[O-])c3)n2)cc1	-13.3%	-4.7%	1.7%	-3.4%	-3.2%
CCc1ccc(C(=O)CSc2nc3cc(S(=O)(=O)N4CCOCC4)ccc3n2CC)cc1	-7.7%	0.7%	13.5µM*	4.7%	4.4%
O=C(O)c1cccc(NC(=O)c2cn(-c3ccccc3)nc2-c2cc3ccccc3o2)c1	20.9%	8.8%	4.26µM*	9.0%	2.8%
O=C(CS(=O)CC(=O)N(CC(=O)NC1CCCC1)c1ccccc1F)Nc1ccc(F)cc1 (stereo unspecified)	.	-3.2%	1.1%	0.7%	-1.6%
COc1ccc(NC(=O)NCc2ccc(Cl)cc2)cc1	.	1.7%	-1.2%	15.1%	-5.9%
CCCCC/C=C\C/C=C\C/C=C\CCCCCCC(=O)NC(C)C(=O)O (stereo unspecified)	11.4%	.	.	.	.
Cc1ccc2nc(-c3ccc(SCC(=O)Nc4ccc5c(c4)OCCO5)nc3)[nH]c2c1	?	2.82µM*	0.601µM*	?	3.16µM*
O=C(Nc1cccc(C(F)(F)F)c1)C1CCN(S(=O)(=O)c2cccc3nsnc23)CC1	-36.8%	.	7.1%	.	.
O=C(Nc1cccc(C(F)(F)F)c1)Nc1cccs1	5.2%	.	12µM*	.	.
CC(=O)CSc1nc2cc3c(cc2cc1C#N)OCCO3	.	?	0.675µM*	?	3.16µM*
Cc1ccc(S(=O)(=O)c2cn(C)c3cc(N4CCOCC4)c(F)cc3c2=O)c(C)c1	.	.	-1.8%	.	.
CCOc1ccc2nc(NC(=O)CN3CCN(c4ccccn4)CC3)sc2c1	-39.1%	.	?	.	.
CCOC(=O)C1CCCN(C(=O)c2ccc3oc(CCc4ccccc4)nc3c2)C1 (stereo unspecified)	.	30.0%	13.5µM*	11.6%	?
CC(=O)Nc1ccc(-c2cc(N)n(-c3ccccc3)n2)cc1	.	3.16µM*	9.53µM*	?	2.24µM*
CC(C)NC(=O)c1ccc(CSc2nc3ccncc3n2Cc2cccc(F)c2)cc1	-2.1%	.	2.5%	.	.
SMILES	SMN2 splice enh	Rab9 promoter act	FLuc modulator	ELG1 genotoxic	NPC1 prom act
COc1ccc(OC(=O)COc2cccc(C)c2)cc1	.	2.6%	15.1µM*	-2.3%	0.9%
COc1ccc(/C=C/C(=O)c2ccc(O)cc2O)cc1OC	-88.6%	.	.	.	.
Cc1cccnc1NC(=S)NCCc1ccccc1	?	?	16.9µM*	?	23.5%
COc1ccc(C(=O)Nc2noc3ccccc23)cc1	?	.	0.239µM*	.	.
COc1ccccc1/C=C/C=N/Nc1cccc(C(=O)O)c1	.	0.126µM*	0.536µM*	0.651µM*	0.112µM*
CC1(C)Cc2c(sc(NC(=O)C(=O)N3CCCC3)c2C(=O)O)CO1	.	-5.3%	-1.7%	3.5%	0.8%
